Records with an inconclusive call do not appear. Active and inactive are the calls of the source. Unless noted, the call rests on the fitted dose curve; in most records, active means well fitted curve in the direction sought with a large enough effect in the repeat runs; inconclusive means weak or mixed curves; inactive means no such curve, though single readings can be large; an effect the other way counts as inactive or inconclusive.
Experiments:
[1] = qHTS RealTime-Glo MT Cell Viability Assay in HEK293 cells - 24 hour (AID 1224886); further: top concentration of the series differs between compounds; nearly all actives have a fitted effect of over 50% in size
How it was run: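 Assay medium contained NanoLuc luciferase plus cell-permeant prosubstrate, added with HEK293 cells at 600 cells/well. After 5 h at 37 C/5% CO2 compounds were added; plates stayed at 37 C for 40 h with serial luminescence reads.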

[2] = qHTS RealTime-Glo MT Cell Viability Assay in HEK293 cells - 8 hour (AID 1224887); further: top concentration of the series differs between compounds; nearly all actives have a fitted effect of over 50% in size
How it was run: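 Luminescence, which tracks viable cell number through reduction of the prosubstrate to a NanoLuc substrate, was read over continuous 37 C culture. Cells (600/well) were premixed with reagent and rested 5 h before 23 nL of compound in DMSO was pinned.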

[3] = A CellTox Green Cytotoxicity Assay to monitor cytotoxicity in HEK293 cells - 16 hour (AID 1224888); further: nearly all actives have a fitted effect of over 35% in size
How it was run: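 Fluorescence from a DNA-binding dye excluded by viable cells was measured repeatedly in the same HEK293 wells (600 cells/well) during continuous compound exposure at 37 C. Each assay gives one read point: 0, 8, 16, 24, 32 or 40 h.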

[4] = qHTS RealTime-Glo MT Cell Viability Assay in HepG2 cells - 0 hour (AID 1224889); further: nearly all actives have a fitted effect of over 50% in size
How it was run: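 qHTS, HepG2, 600 cells/well, RealTime-Glo (NanoLuc + prosubstrate) added with cells; 5 h preincubation; DMSO compound addition; 37 C; luminescence at 0/8/16/24/32/40 h.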

[5] = A CellTox Green Cytotoxicity Assay to monitor cytotoxicity in HepG2 cells - 8 hour (AID 1224890); further: nearly all actives have a fitted effect of over 45% in size
How it was run: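 Real-time cytotoxicity: fluorescence of a cell-impermeant cyanine dye binding DNA of dead HepG2 cells, measured repeatedly (0–40 h) during compound exposure at 37 C. Cells seeded 600/well with reagent, dosed after 5 h.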

[6] = qHTS assay to identify small molecule antagonists of the estrogen receptor alpha (ER-alpha) signaling pathway using the BG1 cell line in the presence of 0.1 nM 17-beta-estradiol - cell viability counter screen (AID 1259241); further: nearly all actives have a fitted effect of over 40% in size
How it was run: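 VM7Luc4E2, 4,000 cells/well, phenol red-free medium + 10% charcoal-stripped FBS; 24 hr plating; cpd + 0.1 nM E2 final, 22 hr 37C/5% CO2; CellTiter-Fluor 30 min, fluorescence.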

[7] = qHTS assay to identify small molecule antagonists of the androgen receptor (AR) signaling pathway using the MDA cell line in the presence of 0.5 nM R1881 - cell viability counter screen (AID 1259242); further: nearly all actives have a fitted effect of over 45% in size
How it was run: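 Live-cell protease activity was measured by CellTiter-Fluor fluorescence after 30 min. Before that, MDA-kb2 MMTV-luciferase cells had 16 hr at 37C without CO2, exposed to test compounds and 0.5 nM R1881 final.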

[8] = target: Estrogen receptor (Homo sapiens) (UniProt P03372); test: qHTS assay to identify small molecule antagonists of the estrogen receptor alpha (ER-alpha) signaling pathway using the BG1 cell line in the presence of 0.1 nM 17-beta-estradiol (AID 1259244); further: nearly all actives have a fitted effect of over 50% in size
Estrogen receptor (Homo sapiens), sequence (P03372 whole entry, looked up): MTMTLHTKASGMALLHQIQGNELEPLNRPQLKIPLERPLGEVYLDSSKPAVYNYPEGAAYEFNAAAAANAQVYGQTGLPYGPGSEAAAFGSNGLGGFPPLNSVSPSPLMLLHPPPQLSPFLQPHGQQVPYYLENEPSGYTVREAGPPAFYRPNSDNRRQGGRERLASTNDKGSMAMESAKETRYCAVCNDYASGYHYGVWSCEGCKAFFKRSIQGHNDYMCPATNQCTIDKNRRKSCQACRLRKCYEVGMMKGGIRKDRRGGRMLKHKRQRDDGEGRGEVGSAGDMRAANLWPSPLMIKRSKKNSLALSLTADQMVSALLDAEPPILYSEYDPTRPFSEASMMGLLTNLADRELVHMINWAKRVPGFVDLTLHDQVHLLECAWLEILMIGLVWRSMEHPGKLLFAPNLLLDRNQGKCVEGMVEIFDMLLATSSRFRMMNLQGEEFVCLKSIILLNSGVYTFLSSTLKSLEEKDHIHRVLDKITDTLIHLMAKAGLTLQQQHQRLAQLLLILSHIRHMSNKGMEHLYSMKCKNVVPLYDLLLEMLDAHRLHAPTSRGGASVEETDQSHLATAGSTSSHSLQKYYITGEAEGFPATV
How it was run: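 Luciferase luminescence (ONE-Glo, 30 min at room temperature) was read after 22 hr at 37C exposure to compounds plus 17beta-estradiol at 0.1 nM final. Cells were VM7Luc4E2 with endogenous ER-alpha and an ERE-driven luciferase, pre-cultured 5 days in hormone-depleted medium.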

[9] = qHTS assay to identify small molecule HDAC inhibitors (AID 1259364); further: top concentration of the series differs between compounds; nearly all actives have a fitted effect of over 45% in size
How it was run: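 Luminescence read after 30 min room-temperature HDAC-Glo incubation measures cellular class I/II HDAC activity. Compounds were applied for 2 hr at 37 C to HCT-116 wild-type cells seeded the day before.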

[10] = qHTS assay to identify small molecule HDAC inhibitors - cell viability counter screen (AID 1259365)
How it was run: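 Luminescence from CellTiter-Glo, developed 30min at room temperature, reports viability of wild-type HCT-116 cells treated 2hr with compounds at 37 C and 5% CO2 after overnight plating.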

[11] = qHTS assay to identify small molecule agonists of the sonic hedgehog signaling (Shh) pathway - cell viability counter screen (AID 1259366); further: nearly all actives have a fitted effect of over 50% in size
How it was run: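 Cytotoxicity counter screen run in the same wells as the Shh reporter assay. NIH/3T3 cells carrying a Gli1 response element–driven luciferase were treated with DMSO-dissolved compounds for 24hr, and live-cell protease activity was measured with CellTiter-Fluor.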

[12] = qHTS assay to identify small molecule antagonists of the sonic hedgehog signaling (Shh) pathway - cell viability counter screen (AID 1259367); further: nearly all actives have a fitted effect of over 55% in size
How it was run: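 Viability was read by CellTiter-Fluor fluorescence in the same wells, reagent added 23 hr into compound treatment and incubated 1 hr at 37C. The 3T3 Gli1-Luc reporter cells (2,000/well) received conditioned medium after compound and ran 24 hr.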

[13] = qHTS assay to identify small molecule agonists of the sonic hedgehog signaling (Shh) pathway (AID 1259368; calls by dose curve;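 further: NIH/3T3-derived 3T3Gli1-Luc cells carrying a stable Gli1-driven firefly luciferase reporter; series mostly up to about 92 µM; nearly all actives have a fitted effect of over 15% in size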)
How it was run: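 Luminescence was read after 30 min at room temperature with luciferase reagent. Before that, 3T3Gli1-Luc cells (NIH/3T3 clone, stable Gli1-Luc reporter; 2,000/well) were exposed to compounds for 24 hr at 37C, 5% CO2, compounds being added 4 hr post-plating.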

[14] = qHTS assay to identify small molecule antagonists of the sonic hedgehog signaling (Shh) pathway (AID 1259369; calls by dose curve; further: nearly all actives have a fitted effect of over 45% in size)
How it was run: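 Antagonist mode: compound added to 3T3 Gli1-Luc cells followed by conditioned-medium stimulation, 24 h at 37 C, 5% CO2. Inhibition taken as loss of Gli1-driven luciferase luminescence.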

[15] = qHTS assay to identify small molecule agonists of the androgen receptor (AR) signaling pathway in the presence of an antagonist - cell viability counter screen (AID 1259379);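 further: MDA-kb2 human breast cancer cells carrying an MMTV luciferase reporter; series mostly up to about 92 µM; nearly all actives have a fitted effect of over 25% in size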
How it was run: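 Cytotoxicity counter-screen run in the same wells as the nilutamide-challenged (3.0 µM final) AR agonist assay in MDA-kb2 cells. Compounds tested at 15 concentrations for 16 h, 37 °C without CO2; CellTiter-Fluor fluorescence read.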

[16] = qHTS assay to identify small molecule agonists of the estrogen receptor beta (ER-beta) signaling pathway - cell viability counter screen (AID 1259380); further: nearly all actives have a fitted effect of over 30% in size
How it was run: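 Cell viability counter screen: CellTiter-Glo luminescence (30 min, room temperature) measured in the same wells as the beta-lactamase readout, after 16 hr compound exposure at 37C of ER-beta-bla HEK293T cells in 2% charcoal-stripped FBS medium.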

[17] = qHTS assay to identify small molecule phospholipidosis (PLD) inducers (AID 1259344; active means well fitted curve in the direction sought with a large enough effect; an effect the other way counts as inactive or inconclusive)
How it was run: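 Phospholipid accumulation was scored by imaging: fixed, Hoechst-counterstained HepG2 cells stained with LipidTOX Red after 24 h compound exposure at 37 C. Read-outs were pit count and pit intensity per well or per cell, with amiodarone and DMSO controls.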

[18] = target: Estrogen receptor beta (Homo sapiens) (UniProt Q92731); test: qHTS assay to identify small molecule agonists of the estrogen receptor beta (ER-beta) signaling pathway (AID 1259377; active means well fitted activation curve with a large enough effect in the signal ratio in the repeat runs, not every such curve was filed as active; the % refers to the signal ratio)
Estrogen receptor beta (Homo sapiens), sequence (Q92731 whole entry, looked up): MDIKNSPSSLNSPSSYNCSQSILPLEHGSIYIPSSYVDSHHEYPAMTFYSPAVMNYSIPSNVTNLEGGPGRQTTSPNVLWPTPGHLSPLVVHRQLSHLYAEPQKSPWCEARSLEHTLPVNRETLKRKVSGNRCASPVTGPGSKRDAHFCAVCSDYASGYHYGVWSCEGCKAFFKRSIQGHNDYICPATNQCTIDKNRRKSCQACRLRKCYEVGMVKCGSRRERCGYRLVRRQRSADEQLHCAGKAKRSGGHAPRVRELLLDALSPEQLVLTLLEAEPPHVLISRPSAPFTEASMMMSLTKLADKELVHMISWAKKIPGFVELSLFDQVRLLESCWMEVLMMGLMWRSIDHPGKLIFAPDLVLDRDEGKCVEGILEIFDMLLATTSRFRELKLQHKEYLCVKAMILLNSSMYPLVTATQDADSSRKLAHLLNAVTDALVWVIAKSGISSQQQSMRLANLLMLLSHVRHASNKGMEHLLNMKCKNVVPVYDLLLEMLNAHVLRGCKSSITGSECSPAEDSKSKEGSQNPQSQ
How it was run: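 HEK293T ER-beta-UAS-bla; 2% charcoal-stripped FBS; cells pre-incubated 6 hr, compound 16 hr, 37C/5% CO2; LiveBLAzer B/G FRET substrate 2 h RT; fluorescence intensity read.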

[19] = target: Androgen receptor (Homo sapiens) (UniProt P10275); test: qHTS assay to identify small molecule antagonists of the androgen receptor (AR) signaling pathway using the MDA cell line in the presence of 0.5 nM R1881 (AID 1259243); further: nearly all actives have a fitted effect of over 50% in size
Androgen receptor (Homo sapiens), sequence (P10275 whole entry, looked up): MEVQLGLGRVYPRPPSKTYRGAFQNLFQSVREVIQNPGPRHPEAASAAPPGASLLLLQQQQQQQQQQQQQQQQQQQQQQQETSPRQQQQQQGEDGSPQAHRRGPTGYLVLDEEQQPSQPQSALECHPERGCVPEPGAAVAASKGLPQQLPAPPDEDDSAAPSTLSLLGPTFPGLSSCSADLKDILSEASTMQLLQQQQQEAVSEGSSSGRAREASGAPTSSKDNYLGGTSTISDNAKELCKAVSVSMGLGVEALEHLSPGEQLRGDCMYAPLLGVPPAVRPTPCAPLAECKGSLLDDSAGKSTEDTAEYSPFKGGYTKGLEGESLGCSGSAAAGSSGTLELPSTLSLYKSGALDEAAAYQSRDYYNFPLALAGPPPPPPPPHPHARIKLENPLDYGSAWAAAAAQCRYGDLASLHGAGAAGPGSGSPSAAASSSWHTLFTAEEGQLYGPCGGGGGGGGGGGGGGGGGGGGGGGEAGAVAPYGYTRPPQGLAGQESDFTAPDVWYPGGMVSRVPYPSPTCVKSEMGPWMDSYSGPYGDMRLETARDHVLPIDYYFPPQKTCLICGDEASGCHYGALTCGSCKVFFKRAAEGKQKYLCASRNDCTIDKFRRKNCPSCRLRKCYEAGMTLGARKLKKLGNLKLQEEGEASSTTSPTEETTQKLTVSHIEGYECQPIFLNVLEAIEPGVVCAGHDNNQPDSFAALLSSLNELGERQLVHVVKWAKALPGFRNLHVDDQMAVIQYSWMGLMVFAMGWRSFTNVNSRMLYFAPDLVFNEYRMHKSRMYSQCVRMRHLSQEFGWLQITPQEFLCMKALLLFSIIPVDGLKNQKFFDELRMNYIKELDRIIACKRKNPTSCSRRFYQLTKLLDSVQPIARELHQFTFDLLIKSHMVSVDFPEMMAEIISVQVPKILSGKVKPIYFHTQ
How it was run: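 Luminescent reporter readout (ONE-Glo, 30 min, room temperature) after 16 hr co-treatment of MDA-kb2 cells with test compounds and 0.5 nM R1881 final, at 37C without CO2. The MMTV-driven luciferase responds to both AR and GR.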

[20] = target: Estrogen receptor beta (Homo sapiens) (UniProt Q92731); test: qHTS assay to identify small molecule antagonists of the estrogen receptor beta (ER-beta) signaling pathway (AID 1259378; active means well fitted inhibition curve with a large enough effect in the signal ratio in the repeat runs, not every such curve was filed as active; the % refers to the signal ratio)
How it was run: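 Antagonist mode: compounds added to beta-lactamase reporter HEK293T ER-beta-UAS cells stimulated with E2 (1nM final), 16 hr at 37C. LiveBLAzer B/G FRET substrate, 2 hours room temperature, fluorescence read-out.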
On the % scale 0 is the no-effect control and ±100 the full control effect.

OCCN1CCOCC1
inactive: Potency [1] | Potency [2] | Potency [3] | Potency [4] | Potency [5] | outcome [6] | outcome [7] | outcome [8] | Potency [9] | outcome [10] | outcome [11] | outcome [12] | outcome [13] | Potency [14] | outcome [15] | outcome [16]

CN1C[C@@H]2C[C@H]1CN2c1cc2c(cc1F)c(=O)c(C(=O)O)cn2C1CC1
inactive: activity change, negative = cytotoxicity [1] 4.15% [at 15.8 µM] | activity change, negative = cytotoxicity [2] 0.091% [at 15.8 µM] | activity change [3] -3.93% [at 15.8 µM, stronger effect = higher value] | activity change, negative = cytotoxicity [4] 10% [at 15.8 µM] | cytotoxicity increase [5] 6.75% [at 15.8 µM] | activity change, negative = cytotoxicity [6] -8.33% [at 19 µM] | viability change, negative = cytotoxic [7] -2.38% [at 19 µM] | activity change, negative = inhibition [8] -0.393% [at 19 µM] | outcome [17] | activity change, negative = inhibition [9] 2.17% [at 19 µM] | activity change, negative = cytotoxicity [10] 5.3% [at 19 µM] | viability change, negative = cytotoxic [11] -1.9% [at 19 µM] | viability change, negative = cytotoxic [12] 0.743% [at 19 µM] | activity change [13] -1.48% [at 18.9 µM] | activity change, negative = inhibition [14] -3.45% [at 19 µM] | activation [18] 1.21% [at 19 µM] | activity change, negative = cytotoxicity [15] 0.0403% [at 19 µM] | activity change, negative = cytotoxicity [16] 1.14% [at 19 µM]

COC(C)(OC)OC
inactive: Potency [1] | Potency [2] | Potency [3] | Potency [4] | Potency [5] | outcome [6] | outcome [7] | Potency [19] | outcome [8] | Potency [9] | outcome [10] | outcome [11] | outcome [12] | outcome [13] | Potency [14] | outcome [15] | outcome [16]

C=CCCCCCCCCC(=O)OCCCC
inactive: Potency [1] | Potency [2] | Potency [3] | Potency [4] | Potency [5] | outcome [6] | outcome [7] | outcome [8] | Potency [9] | outcome [10] | outcome [11] | outcome [12] | outcome [13] | Potency [14] | Potency [20] | outcome [15] | outcome [16]

C[C@H]1[C@@H](c2ccccc2)NC(=O)N1C
inactive: Potency [1] | Potency [2] | Potency [3] | Potency [4] | Potency [5] | outcome [6] | outcome [7] | outcome [8] | Potency [9] | outcome [10] | outcome [11] | outcome [12] | outcome [13] | Potency [14] | Potency [18] | outcome [15] | outcome [16]

CCO[Si](CC)(OCC)OCC
inactive: Potency [1] | Potency [2] | Potency [3] | Potency [4] | Potency [5] | outcome [6] | outcome [7] | Potency [19] | outcome [8] | outcome [11] | outcome [12] | outcome [13] | Potency [14] | Potency [18] | Potency [20] | outcome [15] | outcome [16]

OC1(c2ccc(Cl)cc2)CCNCC1
inactive: Potency [1] | Potency [2] | Potency [3] | Potency [4] | Potency [5] | outcome [6] | outcome [7] | outcome [8] | Potency [9] | outcome [10] | outcome [11] | outcome [12] | outcome [13] | Potency [14] | Potency [18] | Potency [20] | outcome [15] | outcome [16]

C=CCOC(=O)CCCCCC
inactive: Potency [1] | Potency [2] | Potency [3] | Potency [4] | Potency [5] | outcome [6] | outcome [7] | Potency [19] | Potency [9] | outcome [10] | outcome [11] | outcome [12] | outcome [13] | Potency [14] | Potency [18] | outcome [15] | outcome [16]

From PubChem BioAssay (Tox21)
